Screening data (PubChem BioAssay)
Casp7 inh: allosteric or competitive inhibitors of human caspase-7 | P55210 | recombinant caspase-7, Ac-DEVD-AFC fluorescence rate | Potency, µM (doses to about 57.5 µM), for inactives: top-dose activity change, negative = inhibition, usual class: inhibitors | actives 0.02% (n = 75,000) | AID 889; active = well fitted inhibition curve with a large enough effect in the main read-out, with a control signal flat, not every such curve was filed as active; inconclusive = small, poorly fitted or top-dose-only effect, or a change in a side signal; also: % of control where 0% means no effect
HEK293 cAMP ctrl: raises cAMP in parental HEK293 cells, TSHR agonist counter-screen; parental HEK293 CNG cAMP sensor, membrane potential fluorescence; Potency, µM (doses to about 57.1 µM), inactives show top-dose activation, actives largely listed as activators; actives 2.5% (n = 73,000); also: % of control where 0% means no effect; nearly all actives have a fitted effect of over 55% in size
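Parental HEK 293 cells stably expressing a cAMP-gated CNG channel were loaded with membrane potential dye containing 100 uM RO 20-1724 for 60 min. Compound added for 30 min; depolarization read as fluorescence intensity at 590 nm.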
ERK AVP inh: vasopressin-driven ERK pathway inhibition | HEK293-V1b, vasopressin-stimulated pERK AlphaScreen | Potency, µM (top dose mostly 57.5 µM), for inactives: top-dose activity, negative = inhibition, usual class: inhibitors | actives 0.99% (n = 72,000) | AID 995; also: % is scaled to controls: 0 for no effect and ±100 for the full control effect; nearly all actives have a fitted effect of over 55% in size
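Overnight-seeded V1b-HEK293 cells in 1% FBS got compound, then vasopressin (25 nM final, 5 min, 37C), then lysis buffer. AlphaScreen detection of phospho-ERK; activity normalized to basal and full-stimulation controls.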
15-hLO inh: inhibitors of human 15-lipoxygenase (ALOX15). P16050. purified 15hLO-1, xylenol orange hydroperoxide absorbance. Potency, µM (series often up to 57.1 µM), for inactives: at the highest dose activity change, negative = inhibition, usual class: inhibitors. actives 1.4% (n = 74,000); also: % is scaled to controls: 0 for no effect and ±100 for the full control effect; nearly all actives have a fitted effect of over 55% in size
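Purified human 15hLO-1 (40 nM final) in 25 mM Hepes pH 7.5, 0.01% Triton X-100 was preincubated with compound 15 min at room temperature, then reacted 6 min with 50 uM arachidonic acid; hydroperoxide detected by Fe-XO, 573/405 nm absorbance ratio.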
Caspase-1 inhib: allosteric or competitive inhibitors of human caspase-1; Potency, µM (titrated, usually from 57.5 µM), for inactives: at the top dose activity change, negative = inhibition, most hits filed as inhibitors; actives 0.03% (n = 75,000); P29466; Caspase-1 enzyme, Ac-WEHD-AFC fluorogenic rate; AID 900;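 also: plate controls were vehicle for no effect and no substrate for full effect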
TSHR agonist: TSH receptor (human) agonism. P16473. HEK293-CNG-TSHR cells (CNG channel as cAMP sensor), membrane potential dye, cAMP. Potency, µM (series often up to 57.1 µM), inactives show at the top dose activation, usual class: activators. actives 0.48% (n = 73,000); active = well fitted activation curve with a large enough effect in the main read-out, with a control signal flat, not every such curve was filed as active; inconclusive = small, poorly fitted or top-dose-only effect, or a change in a side signal; inactive = no such curve, though single readings can be large or run the other way; % of control where 0% means no effect;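 also: the control signal comes from parental cells without the receptor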
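HEK 293 cells stably expressing TSHR and a cAMP-gated CNG channel; parental CNG-only cells as counterscreen. Cells preloaded 60 min with membrane potential dye plus 100 uM RO 20-1724, then compound 30 min; fluorescence read at 590 nm.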
* = called active by the depositor; ? = inconclusive; . = no result shown; [ ] = dose if it differs, or a comment. This is a sample that favours compounds with a hit; in the whole collection about 4.8% have one here. Unless noted, calls follow the shape of the dose curve; as a rule, active = well fitted curve in the direction sought with a large enough effect; inconclusive = small, poorly fitted or top-dose-only effect, or another doubt; inactive = no such curve, though single readings can be large; an effect the other way counts as inactive or inconclusive. Potency is read from the fitted curve at half-maximal effect.

SMILES	Casp7 inh	HEK293 cAMP ctrl	ERK AVP inh	15-hLO inh	Caspase-1 inhib	TSHR agonist
O=C(c1ccc(-c2ccccc2)cc1)N1CCN(c2ncccn2)CC1	-3%	25µM*	4%	-3%	-3%	?
CCN(CC)C(=O)Oc1ccc2c(=O)c(-c3ccc(OC)cc3)c(C)oc2c1	-4%	23%	32µM*	-5%	-3%	30%
N#CCCn1c(=O)cnc2cnc(Oc3ccccc3)nc21	-2%	17%	-5%	5%	-4%	.
CC(C)C(C(=O)Nc1ccc2c(c1)OCO2)N1C(=O)c2ccccc2C1=O (stereo not given)	0%	?	-22%	2%	-2%	?
[O-][N+]1=c2ccc(Nc3ccccc3)cc2=NC12CCCCC2	-1%	-65%	?	3.2µM*	-1%	?
CCOC(=O)c1c(-c2ccc(C)o2)csc1NC(=O)CSc1nncs1	-6%	25µM*	8%	-28%	-6%	?
N#Cc1nc(COc2ccc(Cl)cc2)oc1NCc1ccc2c(c1)OCO2	-7%	10µM*	5%	-21%	-10%	?
COc1ccccc1CNc1ccnc(-c2ccc3c(c2)OCO3)n1	0%	24%	?	13µM*	-3%	.
COCC(=O)N1CCC[C@@]2(CCN(c3ncccn3)C2)C1	3%	7%	-17%	10%	-1%	-3%
Cc1cccc(-n2nnnc2SCn2nnc3ccccc3c2=O)c1	6%	25µM*	5%	-29%	0%	?
COc1ccc(Nc2nc(OC)nc(N3CCN(c4ccc(OC)cc4)CC3)n2)cc1	-1%	-2%	?	0%	-1%	-3%
CCNC(=O)[C@@H]1O[C@@H](n2cnc3c(NCc4ccccc4)ncnc32)[C@@H](O)[C@H]1O	.	3.2µM*	.	.	.	?
C=CC[C@@H]1C=C[C@H](O/N=C(\C)CCN2CCc3nc(CC)c(CC)cc3C2)[C@H](CO)O1	2%[11.5 µM]	5%[11.4 µM]	2%[11.5 µM]	22%[11.4 µM]	-7%[11.5 µM]	-6%[11.4 µM]
Nc1ncnc2c1ncn2[C@@H]1O[C@@H](C(=O)NC2CC2)[C@H](O)[C@@H]1O	2%	0.25µM*	?	4%	1%	?
O=C(Cc1c(C(=O)O)[nH]c2ccc(Cl)cc12)Nc1ccc2c(c1)OCCO2	-3%	18%	19%	-5%	0%	.
O=C(NCc1ccc2c(c1)OCO2)c1nn(-c2ccccc2)c(=O)c2ccccc12	-1%	25µM*	6%	1%	-3%	?
C=C1C[C@@]23C[C@]1(O)CC[C@@H]2[C@]12C=C[C@@H](O)[C@@](C)(C(=O)O1)[C@@H]2[C@@H]3C(=O)O	.	7%	.	.	.	6%
COc1ccccc1CNc1ncnc2ccc(-c3ccoc3)cc12	-5%	20µM*	?	-21%	-4%	?
CC[C@@H](c1ccccc1)n1c(=O)n2n(c1=O)[C@H]1[C@H](O)[C@H]3O[C@@H]3/C(=N/OC[C@@H](O)COCc3ccco3)[C@@H]1CC2	0%[11.5 µM]	2%[11.4 µM]	13%[11.5 µM]	1%[11.4 µM]	-4%[11.5 µM]	-3%[11.4 µM]
CSCC[C@H](NC(=O)CCn1nnc2ccccc2c1=O)C(=O)O	-1%	4%	-7%	10%	1%	1%
CCOC(=O)CCC(NC(=O)c1ccc(NCN2C(=O)c3ccccc3C2=O)cc1)C(=O)OCC (stereo not given)	1%	0.79µM*	20%	3%	-1%	?
CO[C@H]1COC(=O)C/C=C\[C@H](C)[C@@H](NS(=O)(=O)c2ccc(C)cc2)COC(=O)C/C=C\[C@@H]1C	-1%[11.5 µM]	8%[11.4 µM]	14%[11.5 µM]	3%[11.4 µM]	-2%[11.5 µM]	0%[11.4 µM]
Fc1ccc(Cn2nnnc2CN2CCN(C3CCCC3)CC2)cc1	4%	?	7%	-3%	3%	?
CON(C)c1nc(OCCNC(=O)OCc2ccc(Cl)cc2Cl)nc(N(C)C)n1	2%	?	-8%	-2%	0%	?
CCOC(=O)C1CCN(c2ncnc3c2oc2ccc(Cl)cc23)CC1	-3%	25µM*	-9%	0%	1%	?
SMILES	Casp7 inh	HEK293 cAMP ctrl	ERK AVP inh	15-hLO inh	Caspase-1 inhib	TSHR agonist
O=C(O)CCCCn1ccc(=O)[nH]c1=O	1%[11.5 µM]	5%[11.4 µM]	-4%[11.5 µM]	-2%[11.4 µM]	0%[11.5 µM]	8%[11.4 µM]
COc1ccc(C)cc1NC(=O)c1cc2c(C)nc3ccccc3c2o1	0%	12%	-17%	2%	1%	11%
Cc1cc(OCCCn2ccnc2)cc(C)c1Cl	1%	24%[11.4 µM]	25µM*	17%[11.4 µM]	1%	16%[11.4 µM]
O=C(Nc1ccccc1-c1nc2ccccc2s1)c1ccco1	-13%	29%	69%	-20%	-25%	.
CCCN(CCC)S(=O)(=O)c1cccc(C(=O)Nc2ccc3c(c2)OCO3)c1	-2%	16µM*	14%	-25%	-5%	?
Cc1cccc(N2CCN(C(=O)CCNS(=O)(=O)c3ccc4c(c3)CCC(=O)N4)CC2)c1C	-1%	8%	25µM*	?	0%	28%
CCOC(=O)CCN1C(=O)[C@H]2[C@H]3[C@H](O)[C@H](O)C/C(=N/OC[C@@H](O)COCc4ccco4)[C@@H]3CC[C@@H]2C1=O	-1%[11.5 µM]	-1%[11.4 µM]	20%[11.5 µM]	8%[11.4 µM]	-1%[11.5 µM]	-3%[11.4 µM]
O=C(c1cccc(F)c1)N1CCC2(CC1)CCN(c1ccc(-c3ccccc3)cc1)CC2	-2%	16µM*	-7%	-9%	-4%	?
O=c1c2c3c(sc2ncn1/N=C/c1ccco1)CCCC3	-5%	14%	-18%	-10%	-4%	4%
COCCn1nnnc1C(c1ccc(OC)cc1OC)N1CCN(c2ccccc2F)CC1 (stereo not given)	-1%	25µM*	1%	15%	0%	?
COc1ccccc1-c1ccc2ncnc(N(C)Cc3ccco3)c2c1	-6%	3.2µM*	-13%	-21%	-6%	?
COc1cccc2c1[C@@H]1CN(CCCCn3c(=O)[nH]c4c(sc5ncc(-c6ccccc6)nc54)c3=O)C[C@H]1CO2	-3%	-77%	?	13%	-5%	?
COc1ccc(C(=O)Nc2cc(OC)ccc2OC)cc1	-1%	14%	-4%	-17%	-2%	12%
Cc1cccc(N2CCN(CC(=O)NCC3CCCCC3)CC2)c1C	-8%	?	25µM*	?	-1%	?
COC(=O)c1ccc(Oc2cc(C)nc(-n3nc(C)cc3C)n2)cc1	-1%	16µM*	?	18%	-2%	?
CN(C)C=Nc1ncc2c3ccccc3n(Cc3ccccc3)c2c1C#N	-3%	32µM*	-2%	-6%	-3%	?
O=C1CCC(=O)N1c1ccc(CSc2nnnn2C2CCCCC2)cc1	1%	6%	16µM*	4%	-2%	3%
CCOC(=O)c1c(NC(=O)CSc2nc3cccnc3n2C)sc(C(C)=O)c1C	-4%	?	-28%	-13%	2%	?
CN(C)c1ccc(C(=S)NCc2ccco2)cc1	-10%	-9%	-15%	25µM*	-12%	-9%
